In PubChem BioAssay (EPA / NIEHS):
Where “and” joins values, the source holds several entries; their conditions need not be identical. Identical values can stand only once. Some compounds were tested as several samples or in several runs, with calls that do not always agree. Calls of active or inactive are those of the source. The calls were made as follows: active = hit-call score of the fitted dose curve at least 0.9, where 1 is the maximum; inactive = score below 0.9.

Experiments:
[1] = read-out: Collagen III, COL3A1 (gene 1281); assay: BSK_MyoF_CollagenIII: BioMAP Diversity Plus: MyoF Assay for Collagen III Biomarker Activity (AID 2284239); details: primary human lung fibroblasts
In short: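 Lung fibroblast culture; 24 h compound exposure; collagen III by ELISA; gain-of-signal fit vs DMSO baseline.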

[2] = read-out: Actin alpha 1 (ACTA1), ACTA1 (gene 58); assay: BSK_MyoF_ACTA1: BioMAP Diversity Plus: MyoF Assay for Actin alpha 1 (ACTA1) Biomarker Activity (AID 2284244); details: primary human lung fibroblasts
In short: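 ELISA read-out of a-SMA in primary human lung fibroblast cultures, 24 h post-dosing. Activity scored in the positive direction versus DMSO baseline.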

[3] = read-out: Interleukin 2 (IL2), IL2 (gene 3558); assay: BSK_BT_xIL2: BioMAP Diversity Plus: BT Assay for Interleukin 2 (IL2) Biomarker Activity (AID 2284245); details: primary human B cells with PBMC
In short: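 Readout: supernatant IL-2 via Luminex xMAP after 24 h chemical dosing of a B cell/PBMC primary human co-culture. DMSO serves as negative control and baseline; increases in signal were fitted.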

[4] = read-out: Basic fibroblast growth factor (bFGF), FGF2 (gene 2247); assay: BSK_MyoF_bFGF: BioMAP Diversity Plus: MyoF Assay for Basic fibroblast growth factor (bFGF) Biomarker Activity (AID 2284246); details: primary human lung fibroblasts
In short: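 Primary human lung fibroblast culture, 24 h compound exposure; ELISA read-out of bFGF. Positive-direction fit vs DMSO baseline. Cytotoxicity: SRB stain (0.1% SRB, 10% TCA fixation, 560 nm) in parallel wells.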

[5] = read-out: Collagen IV, COL4A1 (gene 1282); assay: BSK_MyoF_CollagenIV: BioMAP Diversity Plus: MyoF Assay for Collagen IV Biomarker Activity (AID 2284247); details: primary human lung fibroblasts
In short: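 ELISA read-out of Collagen IV in lung fibroblast cultures, 24 h post-dosing; gain of signal relative to DMSO vehicle baseline defines activity.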

[6] = read-out: Plasminogen activator inhibitor-1 (PAI1), SERPINE1 (gene 5054); assay: BSK_MyoF_PAI1: BioMAP Diversity Plus: MyoF Assay for Plasminogen activator inhibitor-1 (PAI1) Biomarker Activity (AID 2284256); details: primary human lung fibroblasts
In short: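 MyoF lung fibroblasts, human primary; compound 24 h; PAI-1 ELISA; positive-direction fit vs DMSO baseline; parallel SRB total-protein staining for cytotoxicity.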

[7] = read-out: Interleukin-8 (IL8), CXCL8 (gene 3576); assay: BSK_MyoF_IL8: BioMAP Diversity Plus: MyoF Assay for Interleukin-8 (IL8) Biomarker Activity (AID 2284261); details: primary human lung fibroblasts
In short: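 Lung fibroblasts (human primary) → chemical exposure → 24 h → IL-8 measured by ELISA. Signal increase scored versus DMSO control.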

Decorin, DCN (gene 1634) = assay: BSK_MyoF_Decorin: BioMAP Diversity Plus: MyoF Assay for Decorin Biomarker Activity (AID 2284265); details: primary human lung fibroblasts
In short: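 ELISA readout of decorin, 24 h post-dosing; primary human lung fibroblast (MyoF) culture; gain-of-signal fit vs DMSO baseline.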

[8] = BSK_MyoF_SRB: Viability Assessment in the BioMAP Diversity Plus: MyoF Assay (AID 2284267); details: primary human lung fibroblasts;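 also: total protein by SRB absorbance in parallel cultures as cytotoxicity measure; cells assessed 24 h after compound addition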
In short: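 Lung fibroblast cultures, 24 h post-dose; fix 10% TCA, stain 0.1% SRB, read 560 nm. Signal = total protein as cytotoxicity measure; fitted relative to DMSO negative control.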

[9] = read-out: Matrix Metallopeptidase 1 (MMP1), MMP1 (gene 4312); assay: BSK_MyoF_MMP1: BioMAP Diversity Plus: MyoF Assay for Matrix Metallopeptidase 1 (MMP1) Biomarker Activity (AID 2284268); details: primary human lung fibroblasts
In short: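 Cells: human lung fibroblasts. Exposure: 24 h chemical dosing. Detection: ELISA for MMP1. Analysis: upward fitting against DMSO negative control.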

[10] = read-out: TIMP metallopeptidase inhibitor 1 (TIMP1), TIMP1 (gene 7076); assay: BSK_MyoF_TIMP1: BioMAP Diversity Plus: MyoF Assay for TIMP metallopeptidase inhibitor 1 (TIMP1) Biomarker Activity (AID 2284269); details: primary human lung fibroblasts
In short: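 ELISA quantified TIMP-1 levels after 24 h dosing of primary human lung fibroblasts, with DMSO as baseline. Parallel SRB total protein staining (0.1% SRB after TCA fixation, 560 nm) flagged overt cytotoxicity.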

[11] = read-out: Monokine induced gamma interferon (MIG), CXCL9 (gene 4283); assay: BSK_KF3CT_MIG: BioMAP Diversity Plus: KF3CT Assay for Monokine induced gamma interferon (MIG) Biomarker Activity (AID 2284248); details: primary human keratinocytes with fibroblasts
In short: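 ELISA read-out of MIG after 24 h chemical exposure of human skin primary co-culture (keratinocytes, foreskin fibroblasts). Gain of signal relative to DMSO negative control was analysed.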

[12] = read-out: Collagen I, COL1A1 (gene 1277); assay: BSK_hDFCGF_CollagenI: BioMAP Diversity Plus: hDFCGF Assay for Collagen I Biomarker Activity (AID 2284250); details: primary human foreskin fibroblasts
In short: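 ELISA read-out of Collagen I in human dermal foreskin fibroblast cultures, 24 h after dosing. Gain of signal versus DMSO vehicle defines activity.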

[13] = read-out: Plasminogen activator inhibitor-1 (PAI1), SERPINE1 (gene 5054); assay: BSK_KF3CT_PAI1: BioMAP Diversity Plus: KF3CT Assay for Plasminogen activator inhibitor-1 (PAI1) Biomarker Activity (AID 2284252); details: primary human keratinocytes with fibroblasts
In short: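 Keratinocyte + dermal fibroblast co-culture (human primary); 24 h post-dose; PAI-1 by ELISA; gain-of-signal fit vs DMSO control.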

[14] = read-out: Interleukin-8 (IL8), CXCL8 (gene 3576); assay: BSK_KF3CT_IL8: BioMAP Diversity Plus: KF3CT Assay for Interleukin-8 (IL8) Biomarker Activity (AID 2284254); details: primary human keratinocytes with fibroblasts
In short: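 IL-8 read-out: ELISA, 24 h post-dose, human skin primary co-culture (keratinocytes + foreskin fibroblasts). DMSO = baseline; positive-direction fit.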

[15] = read-out: Interferon-inducible T-cell alpha chemoattractant (ITAC), CXCL11 (gene 6373); assay: BSK_BE3C_ITAC: BioMAP Diversity Plus: BE3C Assay for Interferon-inducible T-cell alpha chemoattractant (ITAC) Biomarker Activity (AID 2284279); details: primary human bronchial epithelial cells
In short: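 ELISA for I-TAC in primary human bronchial epithelial cultures 24 h post-treatment, fitted relative to DMSO baseline in positive direction. Cytotoxicity checked in parallel cultures by sulforhodamine B protein staining.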

[16] = read-out: Interleukin-8 (IL8), CXCL8 (gene 3576); assay: BSK_BE3C_IL8: BioMAP Diversity Plus: BE3C Assay for Interleukin-8 (IL8) Biomarker Activity (AID 2284280); details: primary human bronchial epithelial cells
In short: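 Dose human bronchial epithelial cells with chemical; incubate 24 h; quantify IL-8 by ELISA; fit response upward versus DMSO controls.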

[17] = read-out: Epidermal growth factor receptor (EGFR), EGFR (gene 1956); assay: BSK_BE3C_EGFR: BioMAP Diversity Plus: BE3C Assay for Epidermal growth factor receptor (EGFR) Biomarker Activity (AID 2284281); details: primary human bronchial epithelial cells
In short: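 ELISA read-out of EGFR levels on human bronchial epithelial primary cells collected 24 h post-dosing. DMSO served as negative control and baseline for gain-of-signal fitting.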

Measured: AC50

CC(C)(COC(=O)c1ccccc1)COC(=O)c1ccccc1
inactive: [1] | [2] | [3] | [4] | [5] | [6] | [7] | Decorin, DCN (gene 1634) | [8] | [9] | [10]

NCCNCCN
inactive: [11] | [12] | [13] | [14] | [15] | [16] | [17]

OC1OC[C@@H](O)[C@H](O)[C@H]1O (stereo not given in full)
inactive: [11] | [12] | [13] | [14] | [15] | [16] | [17]

OC[C@H]1O[C@H](O[C@]2(CCl)O[C@H](CCl)[C@@H](O)[C@@H]2O)[C@H](O)[C@@H](O)[C@H]1Cl
inactive: [11] | [12] | [13] | [14] | [15] | [16] | [17]

c1ccc2sc(SN(C3CCCCC3)C3CCCCC3)nc2c1
active: [2] 5.57 µM | [9] 6.26 µM
inactive: [1] | [3] | [4] | [5] | [6] | [7] | Decorin, DCN (gene 1634) | [8] | [10]

CCCCCCCCCCCCCCCCCC(=O)OCC(CC)CCCC (stereo not given)
inactive: [1] | [2] | [3] | [4] | [5] | [6] | [7] | Decorin, DCN (gene 1634) | [8] | [9] | [10]

C#C[C@]1(O)CC[C@H]2[C@@H]3CCC4=Cc5oncc5C[C@]4(C)[C@H]3CC[C@@]21C
active: [1] 28.1 µM | [3] 28.6 µM | [4] 30.8 µM | [6] 3.97 µM | [10] 35.8 µM
inactive: [2] | [5] | [7] | Decorin, DCN (gene 1634) | [8] | [9]

O=C1CCCCCCCCCCCCCCO1
active: [1] 20 µM | [2] 13.9 µM | [3] 32.9 µM | [9] 20 µM
inactive: [4] | [5] | [6] | [7] | Decorin, DCN (gene 1634) | [8] | [10]

C=CCOC(=O)CCC1CCCCC1
inactive: [11] | [12] | [13] | [14] | [15] | [16] | [17]

CC[Si](OC(C)=O)(OC(C)=O)OC(C)=O
inactive: [11] | [12] | [13] | [14] | [15] | [16] | [17]

O=P(c1ccccc1)(c1ccccc1)c1ccccc1
inactive: [1] | [2] | [3] | [4] | [5] | [6] | [7] | Decorin, DCN (gene 1634) | [8] | [9] | [10]

CC(=O)OCCC(C)CC(C)(C)C (stereo not given)
inactive: [11] | [12] | [13] | [14] | [15] | [16] | [17]

COC(=O)c1ccc(C)cc1
inactive: [1] | [2] | [3] | [4] | [5] | [6] | [7] | Decorin, DCN (gene 1634) | [8] | [9] | [10]

CCC(=O)OCc1ccccc1
inactive: [11] | [12] | [13] | [14] | [15] | [16] | [17]

Nc1cc([N+](=O)[O-])ccc1O
inactive: [11] | [12] | [13] | [14] | [15] | [16] | [17]

COc1cc(C=O)ccc1OC(=O)C(C)C
inactive: [11] | [12] | [13] | [14] | [15] | [16] | [17]

C[C@H]1C[C@@H]2[C@H]([C@@H](O)C[C@@]3(C)[C@H]2CC[C@]3(O)C(=O)CO)[C@@]2(C)C=CC(=O)C=C12
inactive: [11] | [12] | [13] | [14] | [15] | [16] | [17]

CCn1c2ccccc2c2cc(N)ccc21
inactive: [1] | [2] | [3] | [4] | [5] | [6] | [7] | Decorin, DCN (gene 1634) | [8] | [9] | [10]

CC(=O)/C=C/C1=C(C)CCCC1(C)C
inactive: [1] | [2] | [3] | [4] | [5] | [6] | [7] | Decorin, DCN (gene 1634) | [8] | [9] | [10]

Nc1cc([N+](=O)[O-])ccc1Cl
inactive: [1] | [2] | [3] | [4] | [5] | [6] | [7] | Decorin, DCN (gene 1634) | [8] | [9] | [10]

CNC[C@H](O)c1cccc(O)c1
inactive: [2] | [3] | [4] | [5] | [6] | [7] | Decorin, DCN (gene 1634) | [8] | [9] | [10]
active: [1] 0.016 µM

CC(=O)[C@H]1CC[C@H]2[C@@H]3CC=C4C[C@@H](O)CC[C@]4(C)[C@H]3CC[C@]12C
active: [12] 5.65 µM and 9.87 µM | [13] 3.88 µM
inactive: [11] | [13] | [14] | [15] | [16] | [17]

CCCCC/C=C/C=C/C=O
inactive: [7] | [9]
active: [1] 32.2 µM | [2] 31.6 µM | [3] 31.4 µM | [4] 36.8 µM | [5] 10.5 µM | [6] 29.4 µM | Decorin, DCN (gene 1634) 20 µM | [8] 32 µM | [10] 34.2 µM

Cc1cc(C2(c3cc(C)c(O)cc3C)OS(=O)(=O)c3ccccc32)c(C)cc1O
inactive: [11] | [12] | [13] | [14] | [15] | [16] | [17]

O=[N+]([O-])c1cc(C(F)(F)F)ccc1Cl
active: [6] 0.11 µM
inactive: [1] | [2] | [3] | [4] | [5] | [7] | Decorin, DCN (gene 1634) | [8] | [9] | [10]

C=C[Si](OCC)(OCC)OCC
inactive: [1] | [2] | [3] | [4] | [5] | [6] | [7] | Decorin, DCN (gene 1634) | [8] | [9] | [10]

O=C1OC2(c3cc(Br)c(O)c(Br)c3Oc3c2cc(Br)c(O)c3Br)c2c(Cl)c(Cl)c(Cl)c(Cl)c21
active: [1] 4.52 µM | [2] 5.23 µM | [4] 11.9 µM | [5] 2.72 µM | [6] 4.56 µM | [7] 20 µM | Decorin, DCN (gene 1634) 13.2 µM | [8] 9.73 µM | [10] 8.64 µM
inactive: [3] | [9]
